Experimental data taken from PubChem BioAssay AID651724 (National Center for Advancing Translational Sciences (NCATS), 2012).
About 1,700 (0.5%) of roughly 340,000 compounds were called active. Another 2% or so got no clear call; they are omitted. The sample holds actives, similar compounds and a random draw of the others, so the mix is not that of the screen. A number with no mark means an inactive call. Rule as the data show it: active = activity change below about -65%; inconclusive = mostly about -30% to -63%; inactive = weaker than that.

Tested on: CtBP / adenovirus E1A interaction (AlphaScreen)
Experiment: qHTS Assay for Inhibitors of the CtBP/E1A Interaction
Details: AlphaScreen GST-E1A/His-CtBP binding, 1536-well; hits give low values
In short: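 Steps: dispense buffer (Tris pH 8.0, NaCl 300 mM, TCEP 1 mM, BSA, Tween 20); add 5X protein mix (GST-E1A, His-CtBP, 125 nM each); pin 23 nL compound; 2 h at 37 °C, dark; add 5X beads (50 ug/mL); 1 h; read.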
% is scaled to controls: 0 for no effect and ±100 for the full control effect.

Row | SMILES | activity change
1 | CC(C)Sc1ncnc2c1cnn2-c1ccccc1 | 0.575%
2 | O=C(N/N=C/c1cc([N+](=O)[O-])ccc1O)/C(=C\c1cccs1)NC(=O)c1ccccc1 | -94.1% (active)
3 | COc1cccc(CNc2nc(NCc3ccccc3OC)nc3ccsc23)c1 | -7.75%
4 | CCCCCCCN=C(C)c1ccccc1O | 2.02%
5 | C[C@@H]1CN([C@H](C)CO)C(=O)c2cc(Br)cnc2O[C@@H]1CN(C)Cc1cncnc1 | -16.6%
6 | COc1ccc(CCn2c(=N)c(C(=O)NCc3ccco3)cc3c(=O)n4cccc(C)c4nc32)cc1 | -81.7% (active)
7 | NC(=O)NC(CC(=O)NNC(=O)c1ccccn1)c1ccc(Cl)cc1 (stereo not drawn) | -76% (active)
8 | COC(=O)c1ccc(NCC(=O)c2ccccc2)cc1 | 6.11%
9 | NS(=O)(=O)c1ccc(CCNS(=O)(=O)c2cccc3cccnc23)cc1 | 3.18%
10 | COc1ccc(CC(=O)N/N=C(\C)c2ccccn2)cc1 | -73.3% (active)
11 | C[C@@H]1CN([C@@H](C)CO)C(=O)CCCn2nncc2CO[C@H]1CN(C)C(=O)Nc1ccc(C(F)(F)F)cc1 | -18.9%
12 | COc1ccc(Br)cc1/C=N/Nc1ccc(Cl)c(C(=O)O)c1 | -2.31%
13 | CCOC(=O)C=Cc1ccc(C(=O)OCC)[nH]1 | 1.94%
14 | Cc1ccc(S(=O)(=O)N2C[C@H]3n4c(=O)ccc(=O)n4C[C@H](OC(=O)NC4CCCC4)[C@@]3(O)C2)cc1 | 2.31%
15 | NC(c1csc(NC(=O)Nc2ccccc2Oc2ccccc2)n1)c1ccccc1Cl (stereo not drawn) | -22.8%
16 | COc1ccc(Cc2nnc(SC)[nH]c2=O)cc1 | 0.0747%
17 | O=S1(=O)CCN(Cc2ccccc2)CC1 | 7.73%
18 | Cc1cc(=O)oc2c(C)c(OCC(=O)NCCN3CCOCC3)ccc12 | 0.132%
19 | COc1ccc(Cl)cc1-c1cc(C(=O)Nc2cc(OC)c(OC)c(OC)c2)[nH]n1 | 4%
20 | CC(C)N=C1CCCC1C(=S)SSC(=S)C1CCCC1=NC(C)C (stereo not drawn) | -5.04%

Row | SMILES | activity change
21 | Cc1nc2c(OCc3ccc(Cl)cc3Cl)cccn2c1N(C)CC1CC1 | -25.5%
22 | CCc1ccc(/C=N/NC(=O)c2nnn(-c3nonc3N)c2CN2CCc3ccccc32)cc1 | -23.8%
23 | CC(O)(c1cccc(F)c1)c1nc(-c2ccc3c(c2)OCO3)cs1 (stereo not drawn) | 0.33%
24 | O=Cc1cn(CCOc2ccc(F)cc2)c2ccccc12 | 0%
25 | COc1ccc(Cc2nnc(N/N=C/c3ccccc3O)[nH]c2=O)cc1OC | -73.4% (active)
26 | CCCOc1ccc(F)cc1-c1cc(C(=O)Nc2ccc(F)c(Cl)c2)[nH]n1 | 2.38%
27 | COc1ccc(-c2cnc3c(c2)C(=O)N([C@H](C)CO)C[C@@H](C)[C@H](CN(C)Cc2ccccc2)O3)cc1 | -12.8%
28 | O=C(Nc1ccc(Cl)c(C(F)(F)F)c1)C1Cc2c(-c3ccccc3Oc3ccccc3)ccnc2O1 (stereo not drawn) | -3.42%
29 | Cc1ccc(NC(=O)C2CC(=O)N(c3ccc4c(c3)OCCO4)C2)cc1S(=O)(=O)N1CCCCCC1 (stereo not drawn) | -5.1%
30 | CC(=O)Nc1cc(-c2ccccc2F)cn2c(-c3cccc(C(F)(F)F)c3)cnc12 | -8.33%
31 | COc1cccc(/C=N/NC(=O)c2[nH]nc3c2CCc2ccccc2-3)c1O | -67.1% (active)
32 | Cc1ccc(NC(=O)CSc2nn3c(=O)c(C)nnc3s2)cc1Cl | -85.4% (active)
33 | COc1cccc(-n2c(SCC(=O)NC3CCCCC3)nc3n[nH]c(C)c3c2=N)c1 | -66.5% (active)
34 | CCCS(=O)(=O)NC(=O)C1(C)CCCN(C(=O)c2ccnc(Cl)c2)C1 (stereo not drawn) | -15.6%
35 | CCCCN(C=O)c1c(CC)nc2c(OCCC3CCCCC3)cccn12 | -11%
36 | Clc1cccc(Cc2c(-c3cccc(Cl)c3)nc3ccc(Cl)cn23)c1 | 0.333%
37 | Cc1ccc(/C=N/NC(=O)CSc2nc3ccccc3o2)cc1 | -93.4% (active)
38 | Cc1cc(=O)[nH]c(N/N=C/c2c(C)nn(-c3ccccc3Cl)c2Cl)n1 | 5.1%
39 | C=CCOCCN(C)C1=NS(=O)(=O)c2ccccc21 | 0.314%
40 | CCOC(=O)N/N=C/c1cccnc1 | 25.9%

Row | SMILES | activity change
41 | COc1ccccc1-c1cc2nc(NCc3cccc(Cl)c3)ccn2n1 | 3.38%
42 | CCc1nc2ccc(C(=O)Nc3cccc(OC)c3)cn2c1N(CCC(C)C)CCN(C)C | -9.75%
43 | O=C(OCC(=O)N1CCCC1)c1ccc(Cl)nc1 | 2.13%
44 | COCOc1cccc(CN2CCC(C)(Oc3ccc(SC)cc3)C2)c1 (stereo not drawn) | -22.6%
45 | CCOC(=O)N1CCN(C(=O)C[C@@H]2C[C@@]3(C(=O)OC)CCCCC=C3N(CCC3=CCCCC3)C2=O)CC1 | -2.03%
46 | O=C1c2ccccc2C(=O)N1CCCc1nc(-c2ccccc2)no1 | 5.59%
47 | CC1(C(=O)NS(=O)(=O)c2ccccc2)CCN1C(=O)Cc1ccc(-c2ccccc2)cc1 (stereo not drawn) | 1.02%
48 | CN(C)C(CNC(=O)c1cc(Br)c(Br)s1)c1ccco1 (stereo not drawn) | 0.728%
49 | CCCCCNC(=O)C(c1ccc(OC)cc1)n1c(=O)c(-c2ccccc2)nc2ccccc21 (stereo not drawn) | 0%
50 | CCOC(=O)c1nc(Nc2ccc(C(=O)OC)cc2)c2ccccc2n1 | -86.6% (active)
51 | COc1cccc(NC(=S)NCc2ccccn2)c1 | -9.96%
52 | Cc1ccc(NC(=O)c2nc[nH]c2C(=O)N[C@@H](CCCCNC(=O)OC(C)(C)C)C(=O)OC(C)(C)C)cc1 | -1.82%
53 | Cc1cc(Cl)ccc1-c1nc(NCCN(C)C)nc2ccsc12 | -3.67%
54 | O=C1CC[C@@H](C(=O)N2CSC[C@@H]2C(=O)Nc2ccc(C(F)(F)F)cc2)N1 | 2.94%
55 | CN(Cc1cn(Cc2ccc(C(F)(F)F)cc2)nn1)C1CN(Cc2cn(Cc3ccc(C(F)(F)F)cc3)nn2)S(=O)(=O)C1 (stereo not drawn) | 3.64%
56 | FC(F)(F)c1ccccc1Cc1c(-c2ccccc2)nc2c3ccccc3ccn12 | 6.14%
57 | COc1ccc(C/C(C)=N/NC(=O)c2cc(C)oc2C)cc1 | 8.03%
58 | Cc1cc(NC(=O)CSc2nnc(-c3ccc(Cl)s3)o2)no1 | -93.2% (active)
